# Measured values: PubChem BioAssay
# Active and inactive are the calls of the source. Unless noted, how the calls were made is not given here.
# Experiments:
# [1] = test system: Wnt5a (protein binding on small-molecule microarray); experiment: small molecules binding Wnt5a protein – biophysical, small-molecule microarray, 635/667 nm fluorescence, primary screen (AID 1142); conditions: 635 nm fluorescence, higher = more signal;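 further: fluorescence read at 667 nm with signal to noise per printed feature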
# [2] = ATP-based viability of Huh7 replicon cells – cell-based, CellTiter-Glo luminescence, basal, 48 h, cytotoxicity control for HCV replication inhibitor project, primary screen (AID 1143); conditions: Huh7 HCV replicon, CellTiter-Glo luminescence, 48 h, higher = more signal, called active from +8 up or from −8 down unless noted;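 further: Huh7 hepatoma cells carrying a hepatitis C replication reporter with no stimulus; test concentration not given here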
# [3] = Pseudomonas biofilm growth suppression – PAO1 strain, BacTiter-Glo luminescence, LB-PBS, primary screen (AID 1144); conditions: P. aeruginosa PAO1 biofilm, 12 h, higher = more signal
# [4] = basal CRE-LacZ reporter activity in PC12 – cell-based, unstimulated, primary screen (AID 1145); conditions: no forskolin, luminescence, 4.5 h; higher = more signal, called active from +8 up or from −8 down unless noted
# [5] = forskolin-driven CRE-LacZ activity in PC12 – cell-based, CRE-LacZ reporter, forskolin-stimulated, primary screen (AID 1146); conditions: luminescence, 4.5 h; higher = more signal, called active from +8 up or from −8 down unless noted;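 further: PC12 cells with 6xCRE LacZ reporter stimulated by forskolin 10 µM; beta-galactosidase reporter signal reflecting CREB driven transcription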
# [6] = target: Streptavidin (Streptomyces avidinii) (UniProt P22629); experiment: compounds binding control protein streptavidin – biophysical, small-molecule microarray, 635/667 nm fluorescence, artefact control for SMM compound annotation, primary screen (AID 1147); conditions: higher = more signal;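 further: signal reflects streptavidin binding to arrayed compounds as a control protein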
# Sequence of Streptavidin (Streptomyces avidinii) (P22629 whole entry, looked up): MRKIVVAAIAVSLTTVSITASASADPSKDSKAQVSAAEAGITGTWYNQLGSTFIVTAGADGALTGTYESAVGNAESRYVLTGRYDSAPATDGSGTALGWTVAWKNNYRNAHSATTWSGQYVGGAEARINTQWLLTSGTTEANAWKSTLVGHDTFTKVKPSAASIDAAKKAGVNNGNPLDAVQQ
# [7] = probe aInhba binding on compound microarray – biochemical, small-molecule microarray, 635/667 nm fluorescence, primary screen (AID 1148); conditions: higher = more signal; small-molecule microarray, probe aInhba, fluorescence unless noted;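 further: score merges 667nm spot fluorescence with signal-to-noise for antibody binding to printed compounds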
# Torsin-1A (Homo sapiens) [8] = target: Torsin-1A (Homo sapiens) (UniProt O14656); experiment: TOR1A wild-type binding on microarray – cell lysate, small-molecule microarray, lysate, 635/667 nm, primary screen (AID 1149); conditions: COS7 hTOR1A-WT lysate, 635 nm fluorescence, higher = more signal
# Sequence of Torsin-1A (Homo sapiens) (O14656 whole entry, looked up): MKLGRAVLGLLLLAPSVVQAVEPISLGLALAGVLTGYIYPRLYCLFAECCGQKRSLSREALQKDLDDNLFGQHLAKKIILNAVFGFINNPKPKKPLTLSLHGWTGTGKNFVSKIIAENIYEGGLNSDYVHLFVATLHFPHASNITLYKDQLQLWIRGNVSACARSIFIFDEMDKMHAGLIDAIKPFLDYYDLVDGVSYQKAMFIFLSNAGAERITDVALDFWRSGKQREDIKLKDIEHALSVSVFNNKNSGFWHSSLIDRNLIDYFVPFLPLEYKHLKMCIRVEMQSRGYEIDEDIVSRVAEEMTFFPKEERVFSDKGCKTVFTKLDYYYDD
# Torsin-1A (Homo sapiens) [9] = target: Torsin-1A (Homo sapiens) (UniProt O14656); experiment: torsin A mutant lysate binding on microarrays – cell lysate, small-molecule microarray, COS7 lysate, 635/667 nm fluorescence, primary screen (AID 1150); conditions: COS7 hTOR1A mutant lysate, 635 nm fluorescence, higher = more signal;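 further: score pools 667 nm emission and signal to noise measuring lysate protein binding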
# [10] = test system: Sonic hedgehog protein (Shh); experiment: Sonic hedgehog microarray binding compounds – biochemical, small-molecule microarray, 635/667 nm fluorescence, primary screen (AID 1151); conditions: 635 nm fluorescence, higher = more signal;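 further: Shh protein binding to compounds spotted on small-molecule microarray slides; score combines spot fluorescence intensity with signal-to-noise across triplicate slides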
# [11] = optical density shifts of acrAB sulA E. coli – strain DRC41, OD650, 48 h, E. coli filamentation inducer project, primary screen (AID 1152); conditions: higher = more signal, called active from +8 up or from −8 down unless noted;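 further: E. coli MC1000 strain DRC41 lacking acrAB efflux pump and sulA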
# [12] = probe aLefty1 binding on compound microarray – biochemical, small-molecule microarray, 635/667 nm fluorescence, primary screen (AID 1153); conditions: higher = more signal; small-molecule microarray, probe aLefty1, fluorescence unless noted;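 further: score merges spot fluorescence with signal-to-noise ratio from the scanned slide images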
# [13] = plasmodial surface anion channel blockers, osmotic lysis – cell-based, P. falciparum Indochina, OD700, 1 h, primary screen (AID 1154); conditions: P. falciparum Indochina infected RBC osmotic lysis; higher = more signal, called active from +8 up or from −8 down unless noted
# [14] = plasmodial surface anion channel blockers, osmotic lysis – cell-based, P. falciparum Indochina, OD700, 2 h, primary screen (AID 1155);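 further: lysis reports solute entry through the parasite surface anion channel PSAC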; conditions: P. falciparum Indochina infected erythrocytes; higher = more signal, called active from +8 up or from −8 down unless noted
# [15] = changes in parasitized red cell lysis, either direction – P. falciparum Indochina, OD700, 3 h, PSAC antagonist project, primary screen (AID 1156); conditions: P. falciparum-infected erythrocytes, osmotic lysis; higher = more signal, called active from +8 up or from −8 down unless noted
# [16] = plasmodial surface anion channel blockers, osmotic lysis – cell-based, P. falciparum Indochina, OD700, 18 h, primary screen (AID 1157); conditions: P. falciparum Indochina infected erythrocytes, osmotic lysis OD700, 18 h; higher = more signal, called active from +8 up or from −8 down unless noted
# [17] = S6 kinase pathway phospho-S6 level changes – cell-based, A549, cytoblot, luminescence, serum-stimulated, primary screen (AID 1158); conditions: 5 h, higher = more signal;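 further: serum-stimulated A549 lung adenocarcinoma cells; signal is phosphorylated S6 detected by cytoblot immunostaining with HRP secondary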
# [18] = target: NADPH oxidase 2 (Homo sapiens) (UniProt P04839); experiment: compounds shifting NOX2 Amplex Red fluorescence – cell-based, HEK293-NOX2, PMA-stimulated, NOX inhibitor project, primary screen (AID 1159); conditions: 45 min; higher = more signal, called active from +8 up or from −8 down unless noted; further: test concentration not given here
# Sequence of NADPH oxidase 2 (Homo sapiens) (P04839 whole entry, looked up): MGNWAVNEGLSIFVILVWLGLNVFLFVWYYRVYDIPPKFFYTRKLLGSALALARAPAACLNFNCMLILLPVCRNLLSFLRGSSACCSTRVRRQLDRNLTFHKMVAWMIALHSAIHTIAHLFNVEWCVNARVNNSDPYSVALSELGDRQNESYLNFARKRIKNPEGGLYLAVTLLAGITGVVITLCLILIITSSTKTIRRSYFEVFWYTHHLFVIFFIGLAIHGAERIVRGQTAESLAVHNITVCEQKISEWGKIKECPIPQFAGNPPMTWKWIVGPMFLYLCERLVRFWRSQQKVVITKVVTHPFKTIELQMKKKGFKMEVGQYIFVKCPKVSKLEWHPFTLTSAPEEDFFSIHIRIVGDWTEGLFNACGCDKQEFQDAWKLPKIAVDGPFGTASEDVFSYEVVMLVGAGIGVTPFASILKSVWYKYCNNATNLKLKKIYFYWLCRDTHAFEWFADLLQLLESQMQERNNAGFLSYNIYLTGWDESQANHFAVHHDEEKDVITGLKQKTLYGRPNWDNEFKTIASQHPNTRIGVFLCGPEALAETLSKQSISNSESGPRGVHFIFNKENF
# [19] = target: NADPH oxidase 4 (Homo sapiens) (UniProt Q9NPH5); experiment: compounds shifting NOX4 Amplex Red fluorescence – cell-based, HEK293-NOX4, tetracycline-induced, NOX inhibitor project, primary screen (AID 1160); conditions: HEK293-NOX4, Amplex Red H2O2 fluorescence, 45 min; higher = more signal, called active from +8 up or from −8 down unless noted
# Sequence of NADPH oxidase 4 (Homo sapiens) (Q9NPH5 whole entry, looked up): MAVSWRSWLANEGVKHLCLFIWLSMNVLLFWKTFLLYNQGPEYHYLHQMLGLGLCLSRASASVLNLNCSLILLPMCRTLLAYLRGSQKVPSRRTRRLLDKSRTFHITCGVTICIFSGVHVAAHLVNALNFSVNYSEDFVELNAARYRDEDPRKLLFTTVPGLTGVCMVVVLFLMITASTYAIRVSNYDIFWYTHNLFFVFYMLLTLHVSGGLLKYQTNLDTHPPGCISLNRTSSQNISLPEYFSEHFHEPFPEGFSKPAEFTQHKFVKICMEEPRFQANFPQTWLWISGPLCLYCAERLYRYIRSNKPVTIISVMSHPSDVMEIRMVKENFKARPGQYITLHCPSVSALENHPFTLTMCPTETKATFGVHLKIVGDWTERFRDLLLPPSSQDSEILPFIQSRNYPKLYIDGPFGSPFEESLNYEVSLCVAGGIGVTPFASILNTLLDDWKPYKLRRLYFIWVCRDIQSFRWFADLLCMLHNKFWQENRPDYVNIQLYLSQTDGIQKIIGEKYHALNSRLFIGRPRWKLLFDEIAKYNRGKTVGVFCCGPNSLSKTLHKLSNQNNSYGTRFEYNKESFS
# [20] = target: NADPH oxidase 5 (Homo sapiens) (UniProt Q96PH1); experiment: compounds shifting NOX5 Amplex Red fluorescence – cell-based, HEK293-NOX5, NOX inhibitor project, primary screen (AID 1161); conditions: HEK293-NOX5, ionomycin, 45 min, higher = more signal
# Sequence of NADPH oxidase 5 (Homo sapiens) (Q96PH1 whole entry, looked up): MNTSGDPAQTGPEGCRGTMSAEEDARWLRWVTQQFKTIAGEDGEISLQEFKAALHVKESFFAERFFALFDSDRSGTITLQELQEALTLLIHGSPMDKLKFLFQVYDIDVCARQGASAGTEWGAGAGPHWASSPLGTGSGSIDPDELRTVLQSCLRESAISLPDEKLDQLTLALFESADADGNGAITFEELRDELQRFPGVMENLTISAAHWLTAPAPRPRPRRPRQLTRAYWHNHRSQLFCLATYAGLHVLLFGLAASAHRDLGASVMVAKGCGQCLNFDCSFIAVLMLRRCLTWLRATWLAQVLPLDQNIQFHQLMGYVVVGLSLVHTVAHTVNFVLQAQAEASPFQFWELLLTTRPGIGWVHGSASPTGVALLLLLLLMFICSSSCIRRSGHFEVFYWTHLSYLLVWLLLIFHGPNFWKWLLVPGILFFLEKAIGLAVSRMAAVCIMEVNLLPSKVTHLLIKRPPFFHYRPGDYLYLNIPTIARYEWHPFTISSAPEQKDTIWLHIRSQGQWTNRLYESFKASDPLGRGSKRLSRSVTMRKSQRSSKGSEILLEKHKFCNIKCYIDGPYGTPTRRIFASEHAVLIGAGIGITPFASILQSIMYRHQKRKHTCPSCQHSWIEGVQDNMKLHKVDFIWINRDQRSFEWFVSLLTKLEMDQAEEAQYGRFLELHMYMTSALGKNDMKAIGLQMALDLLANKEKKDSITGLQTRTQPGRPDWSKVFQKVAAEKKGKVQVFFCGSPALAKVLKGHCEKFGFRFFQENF
SMILES,composite z-score [1],z-score [2],z-score [3],z-score [4],z-score [5],composite z-score [6],composite z-score [7],composite z-score (Torsin-1A (Homo sapiens) [8]),composite z-score (Torsin-1A (Homo sapiens) [9]),composite z-score [10],z-score [11],composite z-score [12],z-score [13],z-score [14],z-score [15],z-score [16],z-score [17],z-score [18],z-score [19],z-score [20]
CCCc1cc2c(n1Cc1cccc(Cl)c1)C(C)C1CN(C(=O)c3ccccc3)C(C)(C(=O)OC)C21 (stereo not given),0.318,-2.78 (inactive),0.00978 (inactive),0.0041 (inactive),-1.1 (inactive),0.78,0.138,-0.0514,1.27,-0.083,-1.69 (inactive),0.235,2.02 (inactive),0.676 (inactive),1.22 (inactive),0.153 (inactive),-0.46,-1.21 (inactive),-2.3 (inactive),-2.42
C[C@@H]1Cc2c(cnc3c2CN(C)CC3)CO1,0.0844,-1.38 (inactive),-0.181 (inactive),-0.258 (inactive),-1.05 (inactive),-0.179,-0.0523,0.742,1.12,1.71,-0.397 (inactive),-0.152,-0.0969 (inactive),-0.0787 (inactive),0.123 (inactive),0.0517 (inactive),-0.0609,1.5 (inactive),0.188 (inactive),-0.719
COc1cc2c(cc1O)C(C)N(C)CC2 (stereo not given),-0.0967,0.639 (inactive),0.67 (inactive),0.0655 (inactive),-0.497 (inactive),0.0031,-0.0468,-0.638,-0.744,-0.12,1.01 (inactive),0.026,0.726 (inactive),0.0698 (inactive),-0.306 (inactive),0.107 (inactive),-0.0939,-2.93 (inactive),-1.92 (inactive),-2.86
COC(=O)[C@H]1C(=O)c2ccccc2O[C@@](C(=O)OC)(c2ccccc2)[C@@H]1c1ccccc1,0.107,-1.35 (inactive),0.352 (inactive),-0.523 (inactive),1.24 (inactive),-0.37,0.177,0.0049,0.0856,0.0053,0.0473 (inactive),-0.199,0.251 (inactive),-0.528 (inactive),-0.591 (inactive),-0.56 (inactive),-0.651,1.19 (inactive),0.752 (inactive),0.627
COC(=O)[C@H]1[C@@H](O)[C@@]2(O)c3c(OC)cc(OC)cc3O[C@@]2(c2ccc(OC)cc2)[C@@H]1c1ccccc1,0.226,-4.75 (inactive),-0.638 (inactive),1.82 (inactive),1.43 (inactive),0.442,0.0054,0.0165,0.295,0.683,0.662 (inactive),-0.19,0.253 (inactive),0.0987 (inactive),-0.15 (inactive),-0.219 (inactive),-1.37,0.0111 (inactive),-0.0152 (inactive),0.219
COc1cc2c(cc1O)C=[N+](C)CC2,0.182,-1.29 (inactive),-0.527 (inactive),-0.438 (inactive),-0.811 (inactive),-0.306,-0.152,-1.31,-1.25,1.65,1.13 (inactive),-0.147,2.39 (inactive),-0.687 (inactive),0.0284 (inactive),-0.752 (inactive),2.42,-3.74 (inactive),-2.03 (inactive),-2.13
COC(=O)C1(C)C=C2C(=C(C)C(=O)C2C)CN1 (stereo not given),-0.163,0.0631 (inactive),-0.596 (inactive),-0.182 (inactive),3.71 (inactive),-0.164,0.0442,0.219,-0.186,-0.473,-1.84 (inactive),0.257,0.539 (inactive),0.405 (inactive),1.16 (inactive),0.643 (inactive),-0.232,-0.172 (inactive),-2.31 (inactive),-3.35
CCCC[C@@H]1C[C@H]1[C@@H](NP(=O)(c1ccccc1)c1ccccc1)c1ccc(Cl)cc1,0.0234,-0.971 (inactive),-0.451 (inactive),-0.379 (inactive),-0.273 (inactive),0.239,0.157,-1.53,-0.202,-1.29,-1.26 (inactive),0.337,7.22 (inactive),1.78 (inactive),0.394 (inactive),0.788 (inactive),-0.554,-1.87 (inactive),-1.56 (inactive),0.453
